# Assay outcomes (PubChem)
# ELG1 genotoxic = qHTS screen for small molecules that induce genotoxicity in human embryonic kidney (HEK293T) cells expressing luciferase-tagged ELG1; HEK293T ELG1-luciferase reporter, luminescence, 16 h; Potency, µM (doses to about 46 µM), without a hit: top-dose activity change, positive = activation, most hits filed as activators; actives 1.3% (n = 330,000); also: % of control where 0% means no effect; nearly all actives have a fitted effect of over 60% in size
#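 After overnight (16 hr) compound treatment at 37 °C, ELG1-luciferase HEK293T cells were lysed with ONE-Glo; luminescence quantified 30 min later at room temperature.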
# Rab9 prom act = qHTS Assay for Rab9 Promoter Activators | Huh7 Rab9 promoter-luciferase reporter, luminescence, 24 h | actives 2.8% (n = 320,000) | AID 485297, 2010 | Potency, µM (top dose mostly 9.22 µM), without a hit: top-dose activation, negative = inhibition, usual class: activators; also: % of control where 0% means no effect; nearly all actives have a fitted effect of over 60% in size
#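 Steps: seed 1500 Huh7 Rab9-luc cells per well, rest 2 h at 37 °C; add compound in DMSO; incubate 24 h; add luciferase reagent, 10 min ambient; read luminescence.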
# SMN2 splice up = qHTS Assay for Enhancers of SMN2 Splice Variant Expression; Potency, µM (highest dose often 46.1 µM), for the others: at the highest dose activity change, positive = activation, actives largely listed as activators; actives 2.8% (n = 210,000); HEK293 SMN2-luciferase splicing reporter, luminescence, 30-36 h; also: % of control where 0% means no effect; nearly all actives have a fitted effect of over 55% in size
#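 HEK293 cells carry an SMN2 minigene-luciferase reporter in which exon 7 inclusion puts luciferase in frame. Cells were seeded at 2000 cells/well, attached for 10-12 hours, then exposed to compounds for 30-36 hours at 37C before ONE-Glo luminescence.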
# ELG1 DNA repair = qHTS screen for small molecules that inhibit ELG1-dependent DNA repair in human embryonic kidney (HEK293T) cells expressing luciferase-tagged ELG1. Potency, µM (doses to about 46.1 µM), for inactives: at the top dose activity change, negative = inhibition, actives largely listed as inhibitors. actives 2.3% (n = 330,000). HEK293T ELG1-luciferase reporter, luminescence, 16 h; DNA damage induced by 5-fluorouridine; also: % is scaled to controls: 0 for no effect and ±100 for the full control effect; nearly all actives have a fitted effect of over 55% in size
#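 Quantitative HTS, concentration-response format. 2,000 cells/well co-treated with 5-fluorouridine and compound, 16 hr in 5% CO2 at 37 °C; ONE-Glo luminescence read after 30 min.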
# NPC1 promoter act = qHTS Assay for NPC1 Promoter Activators | Huh7 NPC1 promoter luciferase reporter, 24 h | Potency, µM (series often up to 9.22 µM), without a hit: at the highest dose activation, actives largely listed as activators | actives 2.4% (n = 320,000); also: % of control where 0% means no effect; nearly all actives have a fitted effect of over 60% in size
#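 Compounds in DMSO were transferred onto Huh7 NPC1-luciferase reporter cells pre-incubated 2 h; after 24 h at 37 °C, Amplite reagent was dispensed and luminescence recorded 10 min later.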
# FLuc modulator = qHTS profiling assay for firefly luciferase inhibitor/activator using purifed enzyme and Km concentrations of substrates (counterscreen for miR-21 project). purified FLuc, Km substrates, luminescence inhibition. Potency, µM (series often up to 57.5 µM), without a hit: top-dose activity change, negative = inhibition, usual class: inhibitors. actives 6.9% (n = 360,000);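 also: plate controls were vehicle for no effect and reference inhibitor for full effect; nearly all actives have a fitted effect of over 55% in size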
# Target sequence (P08659 whole entry, looked up): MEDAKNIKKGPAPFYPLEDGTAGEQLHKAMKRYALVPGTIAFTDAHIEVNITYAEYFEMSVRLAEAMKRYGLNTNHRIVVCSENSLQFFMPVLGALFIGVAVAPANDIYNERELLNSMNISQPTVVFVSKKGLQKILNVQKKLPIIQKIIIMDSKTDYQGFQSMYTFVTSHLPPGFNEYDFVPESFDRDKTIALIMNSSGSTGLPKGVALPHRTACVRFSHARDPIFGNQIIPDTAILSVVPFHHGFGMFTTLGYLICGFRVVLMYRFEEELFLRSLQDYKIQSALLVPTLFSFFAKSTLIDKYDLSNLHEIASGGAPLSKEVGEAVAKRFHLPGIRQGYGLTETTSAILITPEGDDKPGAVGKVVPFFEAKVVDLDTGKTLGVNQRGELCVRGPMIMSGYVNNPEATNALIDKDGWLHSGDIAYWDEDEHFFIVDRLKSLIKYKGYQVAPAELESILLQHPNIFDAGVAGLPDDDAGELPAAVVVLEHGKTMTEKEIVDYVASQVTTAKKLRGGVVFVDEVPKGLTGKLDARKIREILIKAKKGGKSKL
#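 Biochemical qHTS of compounds, final roughly 60 µM downward over six points, against 10 nM purified firefly luciferase using Km concentrations of substrates (10 uM D-luciferin, 10 uM ATP) in Tris acetate pH 7.5 buffer; luminescence output.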
# The depositor's hits bear a star; ? = inconclusive; · = not tested or not shown; [ ] = remark or other dose. Sampled rows, rich in hits. Any-hit rate of the full collection: about 9.3%. Calls follow the shape of the dose curve; as a rule, active = well fitted curve in the direction sought with a large enough effect; inconclusive = small, poorly fitted or top-dose-only effect, or another doubt; inactive = no such curve, though single readings can be large; an effect the other way counts as inactive or inconclusive. Potency is read from the fitted curve at half-maximal effect.
SMILES,ELG1 genotoxic,Rab9 prom act,SMN2 splice up,ELG1 DNA repair,NPC1 promoter act,FLuc modulator
O=C(CN1N=C(c2ccc(Cl)cc2)CCC1=O)NCCc1ccc(Cl)cc1,·,·,·,·,·,-6%
O=C(N/N=C1\C/C(=N\NC(=O)c2ccncc2)c2ccccc21)c1ccncc1,-3%,-25%,·,0%,3%,4.8µM*
COCCCNC(=O)C1CCN(Cc2cc3ccccc3n2Cc2ccccc2C)CC1,·,·,·,·,·,-5%
Cc1ccc(CN2CC(C(=O)N3CCN(S(=O)(=O)c4ccc(C(C)C)cc4)CC3)CC2=O)cc1 (centres undefined),-5%,-4%,·,12µM*,-1%,4%
CN(C)Cc1ccccc1-c1ccc2ncnc(N3CCOCC3)c2c1,·,·,0%,·,·,·
Cc1ccccc1-c1noc(-c2cc(C(C)C)[nH]n2)n1,·,·,·,·,·,11µM*
c1cn2c(Nc3ccc4c(c3)OCCO4)c(-c3ccc(N4CCOCC4)cc3)nc2cn1,?,21%,·,?,26%,2.7µM*
O=C(Nc1cccc(C(F)(F)F)c1)C1CCN(c2nnc(-n3cccc3)s2)CC1,·,·,·,·,·,3%
Cc1cc(O)cc2c1O[C@@](C)(CCC[C@@H](C)CCC[C@@H](C)CCCC(C)C)CC2,-2%,-2%,·,10%,-4%,-2%
COC(=O)[C@@H]1CC[C@H](C)[C@@H](c2ccc(C)cc2)N1C(=O)c1ccc(/C=N/O[C@@H](C)c2cn([C@H](CO)Cc3ccccc3)nn2)cc1,-21%,-2%,-99%,15µM*,-5%,3%
CCN(CC)c1cc(Cl)nc(N)n1,0%,-2%,·,1%,0%,-3%
COc1cccc2sc(NNC(=O)COc3ccccc3)nc12,-2%,-1%,5%,-6%,4%,-1%
Cc1ccc(C(c2c(C)n(C)n(-c3ccccc3)c2=O)c2c(C)n(C)n(-c3ccccc3)c2=O)s1,-4%,-5%,-31%,23µM*,-7%,1%
COc1cccc(CNc2cc(C)nc3nc(-c4ccc(C)cc4)nn23)c1,·,·,·,·,·,1.7µM*
Cc1c(C(=O)NCc2cccnc2)sc2nc(-c3ccccc3)cn12,?,?,·,?,23%,24µM*
O=C(O)c1cn(-c2ccccc2)nc1-c1ccc(F)cc1,0%[9.26 µM],1%,·,1%,-2%,?
Cc1ccc(OCCNc2cc(N3CCN(CCO)CC3)ccc2[N+](=O)[O-])cc1C,-2%,-5%,-4%,?,0%,24µM*
Cc1cccc(N=C2NC(=O)/C(=C/c3cccn3C)S2)c1,16%,14%,·,-1%,10%,12µM*
Cc1ccc(NC(=O)c2nnn(-c3ccc4c(c3)OCCO4)c2N)cc1,?,5.6µM*,·,?,2.2µM*,11µM*
CCN(CC)C(=O)c1sc2c(c1C)c(=O)n(CCc1ccccc1)c(=O)n2Cc1ccc(C)cc1,·,·,·,·,·,-2%
O=C(C[C@H]1C/C=C\C[C@H](NC(=O)OCC2c3ccccc3-c3ccccc32)C(=O)OC[C@@H]2CCCN2C1=O)N[C@H](CO)Cc1ccccc1,2%,·,·,16%,·,·
CSc1nsc(SC)c1C(=O)N1CCN(S(=O)(=O)c2ccc(C)cc2)C1C (centres undefined),-10%,3%,-10%,?,1%,10%
CCOc1ccc(NC(=O)Nc2ccc(NC(C)=O)cc2)cc1,12%,0%,-15%,22%,0%,-2%
CCC(=O)NNc1cccc(Cl)n1,-3%,-2%,13%,-20%,1%,7%
CC(=O)Nc1ccc(S(=O)(=O)Oc2cccc(/C=C3\SC(N)=NC3=O)c2)cc1,29%,4%,6%,2%,0%,1%
SMILES,ELG1 genotoxic,Rab9 prom act,SMN2 splice up,ELG1 DNA repair,NPC1 promoter act,FLuc modulator
COc1ccccc1CN1CCCC2(CCN(C(=O)c3c(C)noc3C)CC2)C1,·,·,-1%,·,·,·
O=C(O)c1csc(-c2ccc(Cl)cc2)n1,1%,1%,10%,5%,3%,-20%
Cc1cc(/C=C(\C#N)C(N)=O)c(C)n1-c1ccc(N2CCOCC2)c([N+](=O)[O-])c1,-12%,-1%,-24%,23µM*,-3%,1%
CCCSc1nnc(Nc2ccccc2C)s1,?,2.8µM*,?,?,28%,19µM*
CCOC(=O)c1cc(C(=O)OCC)cc(-n2cc(O)c(C(=O)OCC)n2)c1,0%,0%,0%,-24%,0%,-1%
Cc1cccc(NC(=O)CSc2nnc(C)c(=O)n2N)c1C,1%,-3%,-11%,21%,-1%,2%
Cc1ccc[n+](CC(=O)Nc2cccc(Cl)c2)c1,-2%,11%,·,0%,-4%,2%
COc1ccc(CN2C(=O)c3ccccc3C(/C=N\OCc3ccc(F)cc3)C2=O)cc1 (centres undefined),-7%,3%,-52%,12%,-2%,21µM*
COC(=O)c1sccc1-c1ccc(C(=O)Nc2cccc(Cl)c2)o1,14%,3.5µM*,?,?,?,9.5µM*
CCOc1ccc(C(=O)NCc2cccs2)cc1,3%,?,15%,5%,16%,-3%
Cc1cc(C(=O)CSc2nnc(-c3ccncc3)n2-c2ccccc2)c(C)n1C,-3%,-6%,-11%,-21%,-2%,-6%
COc1ccc(C(CNC(=O)c2c(C)nn(Cc3ccc(C)cc3)c2Cl)N2CCOCC2)cc1 (centres undefined),-8%,-2%,·,21µM*,0%,2%
CCn1nc(C(=O)OCC(=O)c2ccc(F)cc2)c2ccccc2c1=O,-5%,-2%,-7%,0%,-1%,-20%
Cc1c(Nc2ncccc2C(=O)O)cccc1C(F)(F)F,?,10%,-5%,17%,0%,19µM*
Cc1cc(Cl)ccc1OCc1nnc(-c2ccccc2C)o1,?,4µM*,·,?,?,?
Cc1[nH]c(N=Nc2ccccc2)nc1N=Nc1ccccc1,8%,-4%,·,?,0%,6µM*
Cn1ccnc1Sc1ccc(/C=N/NC(=O)c2ccccc2O)cc1[N+](=O)[O-],7%,1%,-7%,?,3%,5.4µM*
Cc1ccc2[nH]c(=O)c(CN(Cc3ccco3)S(=O)(=O)c3c(C)ccc4nsnc34)cc2c1,-14%,-17%,7.9µM*,?,-5%,3%[2.3 µM]
COc1cccc(C(=O)NC(=S)Nc2ccccc2N2CCCC2)c1,-3%,2%,-7%,-14%,10%,-7%
